# Screening data as filed in PubChem.
# Rab9 prom act: Rab9 promoter activation; Huh7 Rab9 promoter-luciferase reporter, luminescence, 24 h; 2.8% of 320,000 active; Potency, µM (series often up to 9.22 µM), usual class: activators; further: nearly all actives have a fitted effect of over 60% in size
#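 Using Huh7 cells stably transfected with Rab9 promoter–luciferase, compounds were incubated 24 h at 37 °C, 5% CO2; luciferase luminescence was read 10 min after reagent addition.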
# FLuc modulator: firefly luciferase modulation, counter-screen for miR-21 project. P08659. purified FLuc, Km substrates, luminescence inhibition. Potency, µM (titrated, usually from 57.5 µM), usual class: inhibitors. 6.9% of 360,000 active. AID 588342; further: nearly all actives have a fitted effect of over 55% in size
# Target sequence (P08659 whole entry, looked up): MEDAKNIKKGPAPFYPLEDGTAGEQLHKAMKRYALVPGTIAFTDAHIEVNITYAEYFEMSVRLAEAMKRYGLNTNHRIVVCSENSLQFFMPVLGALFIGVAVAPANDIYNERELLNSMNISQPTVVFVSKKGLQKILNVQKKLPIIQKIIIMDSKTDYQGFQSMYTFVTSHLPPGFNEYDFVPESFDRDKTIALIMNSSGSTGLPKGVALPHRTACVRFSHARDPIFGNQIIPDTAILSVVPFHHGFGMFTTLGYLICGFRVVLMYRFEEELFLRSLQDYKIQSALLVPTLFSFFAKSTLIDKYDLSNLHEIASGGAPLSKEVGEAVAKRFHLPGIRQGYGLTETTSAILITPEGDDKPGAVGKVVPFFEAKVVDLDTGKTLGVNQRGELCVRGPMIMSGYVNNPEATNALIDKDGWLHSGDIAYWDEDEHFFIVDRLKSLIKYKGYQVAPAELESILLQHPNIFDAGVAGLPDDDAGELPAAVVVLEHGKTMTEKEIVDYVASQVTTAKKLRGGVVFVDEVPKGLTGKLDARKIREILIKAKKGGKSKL
#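 Purified P. pyralis luciferase, 10 nM final, with Km-level 10 uM D-luciferin and 10 uM ATP in 50 mM Tris acetate pH 7.5, 10 mM Mg acetate, 0.01% Tween-20, 0.05% BSA; 6-point qHTS titration about 60 µM downward; luminescence read.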
# SMN2 splice enh: enhancers of SMN2 splice variant expression | HEK293 SMN2-luciferase splicing reporter, luminescence, 30-36 h | Potency, µM (top dose mostly 46.1 µM), most hits filed as activators | 2.8% of 210,000 active; further: nearly all actives have a fitted effect of over 55% in size
#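 HEK293 cells carry an SMN2 […]–luciferase reporter in which exon 7 inclusion puts luciferase in frame. Cells were plated 10-12 h before compound addition, then incubated 30-36 h at 37C. ONE-Glo luminescence was read; sodium butyrate at 4.5 mM final served as control.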
# NPC1 prom act: NPC1 promoter activation | Huh7 NPC1 promoter luciferase reporter, 24 h | Potency, µM (series often up to 9.22 µM), actives largely listed as activators | 2.4% of 320,000 active | AID 485313; further: nearly all actives have a fitted effect of over 60% in size
#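 Luciferase expression driven by the NPC1 promoter was measured in stably transfected Huh7 cells after a 24 h compound incubation, using a luciferase reagent and a luminescence read.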
# ELG1 genotoxic: induces genotoxicity in HEK293T cells with luciferase-tagged ELG1; HEK293T ELG1-luciferase reporter, luminescence, 16 h; Potency, µM (doses to about 46 µM), actives largely listed as activators; 1.3% of 330,000 active; AID 504466; further: nearly all actives have a fitted effect of over 60% in size
#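 HEK293T cells expressing luciferase-tagged ELG1 were treated with compound or DMSO for 16 hr at 37°C. Luciferase activity was then read after 30 min with ONE-Glo at room temperature; rising signal flags genetic stress.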
# ELG1 repair inh: blocks ELG1-dependent DNA repair in HEK293T cells; HEK293T ELG1-luciferase reporter, luminescence, 16 h; DNA damage induced by 5-fluorouridine; Potency, µM (top dose mostly 46.1 µM), usual class: inhibitors; 2.3% of 330,000 active; further: nearly all actives have a fitted effect of over 55% in size
#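 Quantitative HTS, concentration-response format. 2,000 cells/well co-treated with 5-fluorouridine and compound, 16 hr in 5% CO2 at 37 °C; ONE-Glo luminescence read after 30 min.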
# Hits are given with their value; - = inactive; ? = inconclusive; . = no result given. Sampled rows, rich in hits. Any-hit rate of the full collection: about 9.2%. The call rests on the fitted dose curve; in most records, active means well fitted curve in the direction sought with a large enough effect; inconclusive means small, poorly fitted or top-dose-only effect, or another doubt; inactive means no such curve, though single readings can be large; an effect the other way counts as inactive or inconclusive.
SMILES,Rab9 prom act,FLuc modulator,SMN2 splice enh,NPC1 prom act,ELG1 genotoxic,ELG1 repair inh
CC(C)(C)c1ccc(NC(=O)C2=CN3CCS(=O)(=O)N=C3C=C2)cc1,-,15µM,.,-,-,-
CCOC(=O)/C(=C\C=C1/Sc2cc(OCC)c(OCC)cc2N1CC)C(C)=O,-,-,-,-,-,16.4µM
O=[N+]([O-])c1ccc(CSc2ccc(-c3ccccn3)nn2)cc1,-,-,-,-,-,-
O=S(=O)(N/N=C/c1ccccc1OCc1ccc(Cl)cc1)c1ccccc1,-,?,-,-,-,?
COc1ccc(CCNC(=O)c2cc(S(=O)(=O)N3CCCC(C)C3)cn2C)cc1OC (stereo not given),.,-,.,.,.,.
COc1cc(C(=O)Nc2cc(-c3nc4cc(C)ccc4o3)ccc2C)cc(OC)c1OC,?,0.269µM,?,?,?,-
CC(=O)c1sc(NC(=O)c2cccc(N3C(=O)CCC3=O)c2)nc1-c1ccccc1,-,?,.,-,-,-
COC(=O)N/N=C/c1cn(Cc2ccccc2Cl)c2ccccc12,-,-,-,-,-,-
CC(=O)c1ccc(NC(=O)c2sc(-n3nc(C)c(CCC(C)C)c3C)nc2C)cc1,.,-,.,.,.,.
O=C(NCCn1ccc2ccccc21)c1ccc(S(=O)(=O)N2CCCCC2)cc1,-,-,-,-,-,?
CC/C(=N/N=C(\CC)c1ccccc1)c1ccccc1,-,-,-,-,-,-
OCCNc1nc(-c2ccccc2)nc2c1oc1ccccc12,-,?,.,-,-,?
O=C(N/N=C/c1cccs1)c1c[nH]c2ccccc12,2.8µM,6µM,11µM,3.2µM,?,?
CCOC(=O)N/N=C/c1c[nH]c2ccccc12,-,?,-,-,-,?
Cc1cc(C(=O)CN2C(=O)c3ccccc3C2=O)c(C)n1Cc1cccs1,0.398µM,0.849µM,14.1µM,0.501µM,?,?
CS(=O)(=O)c1nc(S(=O)(=O)c2ccc(Cl)cc2)c(NCCCn2ccnc2)s1,-,-,.,-,-,?
COc1ccc(/C=C2\Oc3cc(OC(=O)N4CCOCC4)ccc3C2=O)cc1,-,6.75µM,.,-,-,?
O=C(Cn1nnc(-c2ccccc2Cl)n1)Nc1cccc(S(=O)(=O)N2CCCC2)c1,.,.,.,.,-,23.1µM
CC(C)(C)C1CCc2c(C(=O)NNC(=O)/C=C/C(=O)O)csc2C1 (stereo not given),-,24µM,-,-,-,-
COc1ccc(S(=O)(=O)Nc2ccccc2C(=O)Nc2nc(-c3ccc(F)cc3)cs2)cc1OC,-,?,-,-,-,15µM
O=C(NCc1ccc2c(c1)CCN2C(=O)c1ccc(F)cc1)c1cc2ccccc2[nH]1,.,-,.,.,.,.
N#Cc1c(NC(=O)c2ccco2)sc2c1CCC2,-,-,.,-,-,?
Cc1sc2nc(SCC(=O)c3cc(C)n(CC4CCCO4)c3C)n(C(C)C)c(=O)c2c1C (stereo not given),-,-,-,-,-,-
CCCn1c(SCc2nc(-c3ccccc3OCC)no2)nnc1-c1ccc(Cl)cc1,.,-,-,.,.,.
Cc1ccc(C)c(N2CCN(C(=O)c3ccc(CS(=O)(=O)c4ccccc4C)o3)CC2)c1,-,-,-,-,-,25.9µM
O=C(N/C(=C/c1cccc(Br)c1)c1nc(=S)[nH][nH]1)c1ccccc1,-,6.7µM,-,-,-,?
Cc1nn(-c2ccccc2)c(C)c1/C=N/NC(=O)c1cccs1,?,8.49µM,17.8µM,?,?,?
CC(C)(C)n1cnc2cc(NC(=O)c3ccc(Cl)cc3)ccc21,0.501µM,4.78µM,.,0.562µM,2.91µM,?
Cc1ccc(C)c(NC(=O)c2ccc3ccccc3n2)c1,2µM,0.85µM,14µM,4µM,?,?
